From PubChem BioAssay (NCATS) come the findings set out here.

A number with no mark means an inactive call. Active and inactive are the calls of the source. The rule behind the calls is not given here.
Potency is the fitted concentration of half-maximal effect.

The assay relates to HIV-1 nucleocapsid protein NCp7 (binding to TG oligonucleotide). Description: HIV Nucleocapsid (AID 346).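 Note: potency is for inhibitors that block NC binding and lower polarization.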 Particulars: HIV-1 NC / fluorescein-TGTGTGTG probe, fluorescence polarization. The procedure, abridged:
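Inhibition of nucleocapsid binding to single-stranded 5'-TGTGTGTG probe (10 nM) was measured by fluorescence polarization after 1 hr at room temperature with 100 nM protein under high-salt, zinc-containing, reducing conditions.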
Background: In fluorescence polarisation assays a small probe gives low polarisation when free and higher when bound to something large.
Consider `CCNc1ncc2nc(-c3ccc(F)cc3)c(=O)n(CCC#N)c2n1`, for which the Potency was > 4 µM.

For `Cc1cnc(CNc2nc(-c3ccccc3C)nc3ccccc23)cn1`, the Potency is > 20 µM.

Take `c1nc(NCCN2CCOCC2)c2cc(-c3ccc4c(c3)OCO4)ccc2n1`: the Potency was > 20 µM.

As to `COc1cccc(Nc2ncc3nc(C)c(=O)n(CCc4ccccc4)c3n2)c1`, the Potency is > 20 µM.

With `CNc1ncncc1-c1ccc(C(=O)N(C)C)cc1`, the Potency is > 20 µM.

For the molecule `O=C(c1ccco1)N1CCC2(CCCN(C(c3ccccc3)c3ccccc3)C2)CC1`, the Potency was > 20 µM.

In the case of `O=S(=O)(c1ccccc1)N1CCC2(CCN(c3ccc(-c4ccccc4)cc3)CC2)CC1`, the Potency is > 20 µM.

For `COc1ccc(-n2c(=O)c(-c3cc(F)cc(F)c3)nc3cncnc32)cc1`, the Potency was > 20 µM.

As to `COc1ccc(Oc2ncc3nc(-c4cc(F)cc(F)c4)c(=O)n(C)c3n2)cc1`, the Potency is > 20 µM.

Take `O=c1cnc2cnc(Oc3cccc(Cl)c3)nc2n1C1CC1`: the Potency was > 20 µM.

`COc1cccc(-c2ccc3ncnc(NC4CCNCC4)c3c2)c1`: the Potency is > 20 µM.

For `CS(=O)(=O)N1CCC[C@@]2(CCN(Cc3nccs3)C2)C1`, the Potency was > 20 µM.

Turning to `COc1ccc(-c2nc3cnc(Nc4ccccc4)nc3n(CCC#N)c2=O)cc1`, the Potency was 2.04 µM (active).

On to `COc1ccc(Oc2ncc3ncc(=O)n(-c4ccc(OC)cc4)c3n2)cc1`, for which the Potency was > 20 µM.

As for `COc1ncc2nc(C)c(=O)n(C[C@H]3CCCO3)c2n1`, the Potency is > 20 µM.

As for `COCCn1c(=O)c(CCc2ccccc2)nc2cnc(OCc3ccccc3)nc21`, the Potency is > 20 µM.

Consider `CCNc1ncc2nc(-c3ccc(F)cc3)c(=O)n(C)c2n1`, for which the Potency is > 20 µM.

For `O=C(c1ccncc1)N1CCC[C@@]2(CCN(c3ncccn3)C2)C1`, the Potency is > 20 µM.

For `N#Cc1ccccc1-c1ccc2ncnc(NC3CC3)c2c1`, the Potency was > 20 µM.

For the molecule `c1cncc(-c2ccc3ncnc(NC4CCNCC4)c3c2)c1`, the Potency is > 20 µM.

Turning to `O=c1c(-c2ccc(F)cc2)nc2cnc(N3CCOCC3)nc2n1-c1ccccc1`, the Potency was > 20 µM.

As to `COc1ccc(NC(=O)N2CC3(CCN(C(=O)c4cccc(F)c4)CC3)C2)cc1`, the Potency is > 20 µM.

As for `O=C(Nc1cccc(F)c1)N1CCCC2(CCN(C(=O)c3cc(C(F)(F)F)cc(C(F)(F)F)c3)CC2)C1`, the Potency is > 20 µM.

On to `COCC(=O)N1CCC2(CCCN(Cc3cc(C(F)(F)F)cc(C(F)(F)F)c3)C2)CC1`, for which the Potency was > 20 µM.

As to `O=C(Oc1ccccc1)N1CCC2(CCCN(c3ccccn3)C2)CC1`, the Potency was > 20 µM.

In the case of `Cc1cnc(CNc2ccnc(-c3c(C)noc3C)n2)cn1`, the Potency was > 20 µM.

As for `COc1ccc(NC(=O)N2CC[C@@]3(CCCN(C(=O)c4ccncc4)C3)C2)cc1`, the Potency is > 20 µM.

`CCNc1ncc2nc(-c3cc(F)cc(F)c3)c(=O)n(C)c2n1`: the Potency is > 20 µM.

`O=C(c1ccco1)N1CCC2(CC1)CN(C(c1ccccc1)c1ccccc1)C2`: the Potency is > 20 µM.

As to `O=C(c1cnccn1)N1CCC2(CCCN(c3ccccc3)C2)CC1`, the Potency was > 20 µM.

Consider `O=C(c1ccco1)N1CCC2(CC1)CN(c1ncccn1)C2`, for which the Potency was > 20 µM.

On to `COc1cccc(-c2ccc3ncnc(N(C)C)c3c2)c1`, for which the Potency was > 20 µM.

With `N#CCCn1c(=O)c(-c2ccc(Cl)cc2)nc2cnc(OCc3ccccc3)nc21`, the Potency was > 20 µM.

For the molecule `Cc1noc(C)c1-c1nccc(NCCN2CCOCC2)n1`, the Potency is > 20 µM.

As for `O=C(Oc1ccccc1)N1CCC2(CC1)CN(c1ncccn1)C2`, the Potency was > 20 µM.

In the case of `COc1ccc(Oc2ncc3nc(-c4ccc(OC)cc4)c(=O)n(CCC#N)c3n2)cc1`, the Potency was > 20 µM.

In the case of `N#Cc1cccc(NC(=O)N2CC[C@@]3(CCCN(C(=O)c4ccco4)C3)C2)c1`, the Potency was > 20 µM.

As for `Cc1cnc(CNc2ncnc3ccc(-c4ccccc4C(F)(F)F)cc23)cn1`, the Potency was > 20 µM.

For `COc1ccc(CNc2nc(-c3c(C)noc3C)nc3ccccc23)c(OC)c1`, the Potency was > 20 µM.
